From PubChem BioAssay (NCI)
About 79,000 compounds went through this panel and 15% of them were active in at least one assay; those are over-represented in the sample as a whole. No stated cut-off is given here; in the data, active means growth inhibition above about 70%; inactive means the rest.

Tests used:
[1] = NCI Yeast Anticancer Drug Screen. Data for the rad50 strain (AID 155);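 further: 0% = growth of vehicle-only cultures of the same strain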; details: S. cerevisiae rad50 strain growth inhibition; at 50.0 µM; active compounds read high
Procedure, shortened: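 Genetically altered yeast (DNA repair pathway); compound treatment; growth inhibition vs vehicle ctrl.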

[2] = NCI Yeast Anticancer Drug Screen. Data for the mec2-1 strain (AID 157); details: S. cerevisiae mec2-1 strain, at 50.0 µM, active compounds read high
Procedure, shortened: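 Cells of the genetically defined mec2-1 yeast strain are incubated with test compound. Inhibition of growth is calculated against vehicle-treated controls.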

[3] = NCI Yeast Anticancer Drug Screen. Data for the sgs1 mgt1 strain (AID 161);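 further: 0% = growth of cultures given vehicle only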; details: S. cerevisiae sgs1 mgt1 strain, at 50.0 µM, active compounds read high
Procedure, shortened: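 Inhibition of yeast growth, normalised to vehicle-treated controls, is reported for a strain bearing genetic alterations in DNA damage repair.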

[4] = NCI Yeast Anticancer Drug Screen. Data for the cln2 rad14 strain (AID 165);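 further: 0% = growth equal to vehicle treated cultures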; details: S. cerevisiae cln2 rad14 strain, at 50.0 µM, active compounds read high
Procedure, shortened: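 The screen exposed genetically defined yeast (cln2 rad14) to test compounds and scored growth inhibition relative to vehicle-treated controls.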

[5] = NCI Yeast Anticancer Drug Screen. Data for the bub3 strain (AID 167); details: S. cerevisiae bub3 mutant strain, at 50.0 µM, active compounds read high
Procedure, shortened: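 Yeast carrying a defined mutation is treated with each compound, and growth is compared with that of vehicle-exposed cells to give inhibition.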

[6] = NCI Yeast Anticancer Drug Screen. Data for the mlh1 rad18 strain (AID 175); details: S. cerevisiae mlh1 rad18 strain growth inhibition; at 50.0 µM; active compounds read high
Procedure, shortened: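 Compound-treated yeast growth, normalised to vehicle controls. Strain bears defined DNA repair mutations.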

Measured: growth inhibition

COc1cc(C=O)ccc1OC(=O)Nc1cccc(Cl)c1C
inactive: [1] -0.55% | [2] 18.6% | [3] 15.8% | [4] 1.9% | [5] 37.2% | [6] 17.8%

[O-]c1on[n+]2c1c(Nc1ccc(Cl)cc1)nc1ccccc12
inactive: [1] -31.1% | [2] -28% | [3] -22.3% | [4] -21.2% | [5] -36.5% | [6] -39.5%

COc1ccc(/C=C/C(=O)c2c(-c3ccccc3)nn(C)c(=O)c2N2CCCC2)cc1
inactive: [1] -23.8% | [2] -20.3% | [3] -33.2% | [4] -24.4% | [5] -11.2% | [6] -34.1%

CCN1CCCC(Cl)C1 (stereo not drawn)
inactive: [1] 12.8% | [2] -41% | [3] 14.7% | [4] -0.5% | [5] -12.4% | [6] 5.95%

Cn1c(=O)c2[nH]c(=O)n(C)c2n(C)c1=O
inactive: [1] -5.35% | [2] 2.25% | [3] 12.6% | [4] -9.55% | [5] 16.5% | [6] 16.1%

CCOC(=O)C(C)(C(C)=O)c1nc(=S)[nH]c(=S)[nH]1 (stereo not drawn)
inactive: [1] 4.2% | [2] 7.55% | [3] 2.1% | [4] -19.8% | [5] 7.25% | [6] -5.1%

CCCCCCC(O)CCCCCC
inactive: [1] 27.4% | [2] -16.4% | [3] 26.4% | [4] -24.6% | [5] 21.5% | [6] -12.3%

O=C(CN=C(CN(c1ccccc1)c1ccccc1)Oc1c(Cl)cc(Cl)cc1Cl)N1c2ccccc2Sc2ccccc21
inactive: [1] 4.75% | [2] -10.8% | [3] 36.5% | [4] -36.2% | [5] -14.7% | [6] 7.8%

Cc1c(C=O)cc(-c2ccccc2)n1C
inactive: [1] -16.2% | [2] -3.25% | [3] -4.85% | [4] -8.45% | [5] -7.1% | [6] -1.6%

O=S(=O)(O)C1CC2C(c3ccccc31)N1ON2O1 (stereo not drawn)
inactive: [1] 54.8% | [2] -2.05% | [3] 10.3% | [4] 3.75% | [5] -14.7% | [6] -0.95%

C=C(C)CS(=O)(=O)O
inactive: [1] -0.15% | [2] 3.45% | [3] 1.85% | [4] -13.1% | [5] 3.35% | [6] 1.65%

CCCCCCCOc1ccc(/C=C\c2cc[n+](CCCCCCCC[n+]3ccc(/C=C\c4ccc(OCCCCCCC)cc4)cc3)cc2)cc1
inactive: [1] -22.4% | [2] -7.95% | [3] -14.2% | [4] 22.7% | [5] 8.1% | [6] 10.2%

CCC(=O)OCCCc1ccccc1
inactive: [1] 22.1% | [2] 8.25% | [3] 15.8% | [4] 9.25% | [5] 12.3% | [6] 10.8%

COC(=O)C1OC(n2ccc(=O)[nH]c2=O)C(OC(C)=O)C(OC(C)=O)C1OC(C)=O (stereo not drawn)
inactive: [1] 2.2% | [2] -3.4% | [3] -1.3% | [4] -9.55% | [5] 1.45% | [6] 6.6%

Cc1ccc(S(=O)(=O)n2cncc2CO)cc1
inactive: [1] -33.7% | [2] -26.8% | [3] -15.1% | [4] 7.55% | [5] 4.05% | [6] -10.7%

Cc1ccc(N=Cc2ccccc2O)cc1.[Co]
inactive: [1] -18.9% | [2] 14.9% | [3] -2.75% | [4] 14.2% | [5] 1.45% | [6] -11.1%

O=C(O)CC(Nc1ncccn1)C(=O)O (stereo not drawn)
inactive: [1] 3.05% | [2] 6% | [3] 10.7% | [4] 24.1% | [5] -6.1% | [6] 5.4%

O=C(O)C1=C(c2ccccc2)C=C(c2ccccc2)C1
inactive: [1] 0% | [2] 0.2% | [3] 12.8% | [4] -33% | [5] 48% | [6] 28.9%

O=C(Nc1nc(=S)[nH][nH]1)C(=O)C(c1cnc2ccc([N+](=O)[O-])cc2n1)[N+](=O)[O-] (stereo not drawn)
inactive: [1] -4.5% | [2] -26% | [3] -14.3% | [4] 7.9% | [5] -0.6% | [6] 3.2%

O=c1nc2c(c(-c3ccc(Br)cc3)[nH]1)COC/C2=C\c1ccc(Br)cc1
inactive: [1] 31.1% | [2] 17.2% | [3] 35.8% | [4] 8% | [5] 18.1% | [6] 31.3%

O=C1CCC(=O)Nc2ccc3nc4ccccc4c(c3c2)SCCCCCCCCCCCCSc2c3ccccc3nc3ccc(cc23)N1
inactive: [1] -22.4% | [2] -15.2% | [3] -15.2% | [4] -36.4% | [5] -8.4% | [6] -0.85%

N#CC(C#N)=C(N)/C(C#N)=C/c1ccc(O)c(O)c1
inactive: [1] -14.2% | [2] -4.9% | [3] -5.25% | [4] 3.7% | [5] 2.4% | [6] 6.85%

CCCCCCC(NC(C)=O)C(=O)O (stereo not drawn)
inactive: [1] 3.85% | [2] -4.7% | [3] 13.9% | [4] 6.35% | [5] 4.3% | [6] 3.5%

CCCCCC[N+]12CC=C3COC(=O)C(C)(O)C(C)(O)C(C)C(=O)OC(CC1)C32 (stereo not drawn)
inactive: [1] 0.7% | [2] -6.15% | [3] -0.25% | [4] 13.7% | [5] -3.35% | [6] 7.85%

CCCCCCCCCCCCOc1ccc2ccccc2c1
inactive: [1] -7.2% | [2] 15.9% | [3] 0.85% | [4] -17.6% | [5] -6.45% | [6] -8.15%

CN=c1ncc2nc(-c3ccccc3)c(-c3ccccc3)n(C)c-2n1
inactive: [1] -8.2% | [2] -5.9% | [3] -7.45% | [4] -42% | [5] -3.85% | [6] -24.4%

Cc1cccc(C(=O)OC(=O)c2cccc(C)c2)c1
inactive: [1] -3.85% | [2] -37% | [3] -9.75% | [4] -6% | [5] -23.9% | [6] 10.3%

CC(O)C(=O)OCCOCCOC(=O)C(C)O (stereo not drawn)
inactive: [1] 21.4% | [2] 4.1% | [3] 10.8% | [4] -11.8% | [5] 11.8% | [6] 7.4%

CCC(C)(CC(=O)O)CC(=O)O
inactive: [1] -13.9% | [2] 7.45% | [3] -15.7% | [4] 0.85% | [5] 2.7% | [6] 5.3%

COc1ccc(OC)c(NC(=O)CCCC(=O)C(C#N)c2c(Cl)cccc2Cl)c1 (stereo not drawn)
inactive: [1] 8.6% | [2] 5.5% | [3] -5.7% | [4] -8.05% | [5] 9.2% | [6] -3.5%

Cc1ccc(S(=O)(=O)OCC23CCC(CC2)CC3)cc1
inactive: [1] -30% | [2] -9.85% | [3] -26.2% | [4] -3.5% | [5] 39.6% | [6] -1.2%

C=CCC1CCC/C1=N\O (stereo not drawn)
inactive: [1] -13.4% | [2] 10.4% | [3] 17.3% | [4] -12.2% | [5] -3.15% | [6] 3.9%

O=C(N/C(=C\c1ccc([N+](=O)[O-])cc1)c1nc2ccccc2[nH]1)c1ccccc1
inactive: [1] 29.1% | [2] 6.55% | [3] 8.35% | [4] -37.9% | [5] 17.9% | [6] 23.8%

Cc1ccc(C2SC(N)=Nc3c2c(C)nn3C(=O)c2ccncc2)cc1 (stereo not drawn)
inactive: [1] -27.6% | [2] -33.2% | [3] -20% | [4] -21.7% | [5] -28% | [6] -23.6%

CC(C)c1ccc(/C=C2\C=Nc3ccccc32)cc1
inactive: [1] 15.8% | [2] 11.7% | [3] 28.9% | [4] 5.2% | [5] 50.7% | [6] 20.6%

O=CNC(NC=O)NC=O
inactive: [1] -3.4% | [2] -2.2% | [3] -2.15% | [4] 15.2% | [5] -4.3% | [6] 0.95%

CCOC(=O)C(C)(C)OC(C)=O
inactive: [1] 39.2% | [2] 21.4% | [3] 19.6% | [4] 13.8% | [5] 4.2% | [6] 2.15%

Cc1cccc(NC(=O)Nc2cccc(Cl)c2Cl)n1
inactive: [1] 15.9% | [2] 13.7% | [3] 13.6% | [4] 15.1% | [5] 23.9% | [6] 18.6%
